Assay results reported in PubChem BioAssay (NCI).
Several values for one entry are separate records, joined by “and”; a condition that tells them apart may be missing. Identical values can stand only once. About 83,000 compounds went through this panel and 20% of them were active in at least one assay; those are over-represented in the sample as a whole.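 Percent growth is the endpoint: 0 to 100 indicates growth inhibition (40 means 60% inhibition), 0 means no net growth, and negative values indicate cell death.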 Unmarked numbers belong to inactive results. Activity calls are given as the source filed them. How the source made its calls: active means growth percent below 10; inactive means the rest.

Columns and labels:
Assay in all cases: NCI-60 one-dose screen, 48 h (100 = growth as untreated, 0 = no growth, -100 = all killed)
[1] = tested on: NCI-H226 lung; details: 10 µM
[2] = tested on: NCI-H322M lung; details: 10 µM
[3] = tested on: HOP-62 NSCLC; details: 10 µM
[4] = tested on: NCI-H522 lung; details: 10 µM
[5] = tested on: A549/ATCC NSCLC; details: 10 µM
[6] = tested on: COLO 205 colon; details: 10 µM
[7] = tested on: DU-145 prostate; details: 10 µM
[8] = tested on: K-562 leukemia; details: 10 µM
[9] = tested on: SF-539 CNS; details: 10 µM
[10] = tested on: M14 melanoma; details: 10 µM
[11] = tested on: HCT-15 colon; details: 10 µM
[12] = tested on: HT29 colon; details: 10 µM
[13] = tested on: SNB-75 CNS; details: 10 µM
[14] = tested on: U251 CNS; details: 10 µM
[15] = tested on: PC-3 prostate; details: 10 µM
[16] = tested on: LOX IMVI melanoma; details: 10 µM
[17] = tested on: MOLT-4 leukemia; details: 10 µM
[18] = tested on: RPMI-8226 leukemia; details: 10 µM
[19] = tested on: SK-OV-3 ovarian; details: 10 µM
[20] = tested on: MDA-MB-468 breast; details: 10 µM unless noted

| Compound | growth [1] | growth [2] | growth [3] | growth [4] | growth [5] | growth [6] | growth [7] | growth [8] | growth [9] | growth [10] | growth [11] | growth [12] | growth [13] | growth [14] | growth [15] | growth [16] | growth [17] | growth [18] | growth [19] | growth [20] |
| --- | --- | --- | --- | --- | --- | --- | --- | --- | --- | --- | --- | --- | --- | --- | --- | --- | --- | --- | --- | --- |
| COc1cc2oc(-c3cccc(C(=O)Nc4ccc(Cl)cc4)c3)cc(=O)c2c(OCCNC(=O)[C@@H](N)CO)c1OC | 95.1% | 55.3% | 87.6% | -27.9% (active) | 102% | 40.9% | 77% | -53.3% (active) | 23.9% | -81.8% (active) | 83% | 37.3% | 121% | -82.6% (active) | 48.3% | -79.1% (active) | -40.4% (active) | -23.4% (active) | 115% | -85.6% (active) |
| Cc1ccc2c(c1)C(=O)/C(=C/c1c[nH]c3ccccc13)S2 | 40.8% | 72.2% | 47.4% | 11.2% | 64.6% | 67.8% | 78.2% | 19% | 48.1% | 64.2% | 29.5% | 55.6% | 41.1% | 22.7% | 23.7% | 19.1% | 32% | 32.3% | 84.4% | 17.8% |
| O=C(CSc1nc2ccccc2c(=O)n1-c1ccc(Cl)cc1)Nc1ccc(-c2nc3ccc([N+](=O)[O-])cc3[nH]2)cc1 | 0.985% (active) | 72.4% | 0.0608% (active) | 32.7% | 50.2% | 11% | 44.2% | 28.9% | 28.6% | 32.4% | 56.3% | 36.4% | 34.4% | 20.6% | -14.9% (active) | -30% (active) | 39.5% | 53% | 40.2% | -35.6% (active) |
| O=C(Nc1cc(Cl)cc(Cl)c1)Oc1c(Cl)c(Cl)c(Cl)c(Cl)c1Cl | – | – | – | – | – | – | – | – | – | – | – | – | – | – | – | – | – | – | – | 101% |
| O=C(O)CCN1C(=O)/C(=C/C=C/c2ccc([N+](=O)[O-])o2)SC1=S | – | 31% | – | – | 10.4% | – | 26.3% | 11.1% | – | – | – | – | 24.2% | – | – | -100% (active) | -20.4% (active) | -19.3% (active) | 63.5% | -77.8% (active) |
| O=c1ccc2nc(C(F)(F)F)nn(-c3ccccc3)c-2c1 | – | – | – | – | – | – | – | – | – | – | – | – | – | – | – | – | – | – | – | -73.5% (active) |
| O=C(/C=C/c1ccccc1)c1c[nH]c2ccccc2c1=O | – | – | – | – | – | – | – | – | – | – | – | – | – | – | – | – | – | – | – | -52.7% (active) |
| Cn1cc(-c2nnc(N)nc2-c2c[nH]c3ccccc23)c2cc(Br)cnc21 | 17.9% | 65.2% | 50.6% | 15.1% | 55.1% | 32.4% | 77% | 15.1% | 50.2% | 25.1% | 25.4% | 35.6% | 34% | 45.5% | 45.7% | -75.6% (active) | 2.48% (active) | 26.6% | 60.6% | -3.61% (active) |
| CCCOC(=O)Nc1nc2ccc(SCC(C)C)cc2s1 | – | – | – | – | – | – | – | – | – | – | – | – | – | – | – | – | – | – | – | -9.94% (active) |
| O=C(Nc1ccc(OCc2ccc(F)cc2)cc1)Nc1ccc(Cl)c(C(F)(F)F)c1 | 15% | 21.9% | 11.4% | -20.8% (active) | 16.4% | -79.2% (active) | 31.6% | 9.32% (active) | 8.73% (active) | 9.01% (active) | 7.42% (active) | 11.9% | 21% | 10.3% | -1.21% (active) | -47.4% (active) | 6.64% (active) | -1.27% (active) | -26.5% (active) | -8.31% (active) |
| Cc1ccc(COc2ccc(NC(=O)Nc3ccc(Cl)c(C(F)(F)F)c3)cc2)cc1 | 75.7% | 77.4% | 97.9% | 44.9% | 64.7% | 76.8% | 81.5% | 66.7% | 78.7% | 93.4% | 52.2% | 80.6% | 72.4% | 69.8% | 38.4% | 15.6% | 73.5% | 39.5% | 97.1% | -14.4% (active) |
| COc1cc(/C=C/C(C)=O)ccc1O | – | – | – | – | – | – | – | – | – | – | – | – | – | – | – | – | – | – | – | 100% and 111% |
| COc1cc(Nc2nc(O)c(/C=C3\C=Nc4ccccc43)s2)cc(OC)c1OC | -46.5% (active) | -47.7% (active) | -65.9% (active) | -13.6% (active) | -69.4% (active) | -5.44% (active) | -57.6% (active) | 3.33% (active) | -85.3% (active) | -18.7% (active) | -0.515% (active) | -50.7% (active) | -63.8% (active) | -79.8% (active) | -71.9% (active) | -61.5% (active) | 2.95% (active) | -25.1% (active) | -59.3% (active) | -19.9% (active) |
